KB-V1 MDR tox = kills drug-selected multidrug resistant KB-V1 cells; KB-V1 MDR cells viability, CellTiter-Glo, 72 h; Potency, µM (top dose mostly 46.1 µM), actives largely listed as cytotoxic; 400,000 compounds, 3.4% hits; AID 1347076; note: % is set by controls: 0 for no effect and ±100 for the full control effect; nearly all actives have a fitted effect of over 60% in size
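Cells of the MDR subline KB-V1 are plated, dosed with compound at multiple concentrations, and incubated 72 h at 37 degrees C; CellTiter-Glo is then added and luminescence read after 10 min.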
HepG2 tox = HepG2 cytotoxicity, counter-screen for TGF-b inhibitors; HepG2 CAGA-GFP viability, ATP luminescence, 18 h; Potency, µM (doses to about 46.1 µM), inactives show at the top dose activity change, negative = cytotoxicity, usual class: cytotoxic; 410,000 compounds, 0.76% hits; AID 588856
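CellTiter-Glo luminescence gave cytotoxicity after 18 hours at 37 degrees C. The cells were HepG2 CAGA-GFP in 1% FBS DMEM, stimulated with 500 pg/mL TGF-beta after compound addition. %Activity was normalised to no-cell wells (complete cell-killing) and DMSO (no toxicity), and curves were fitted and classified.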
KB-3-1 cytotox = kills parental KB-3-1 adenocarcinoma cells. KB-3-1 viability, CellTiter-Glo ATP luminescence, 72 h. Potency, µM (top dose mostly 46.1 µM), actives largely listed as cytotoxic. 400,000 compounds, 1.4% hits. AID 1347075; note: % is set by controls: 0 for no effect and ±100 for the full control effect; nearly all actives have a fitted effect of over 60% in size
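KB-3-1 parental drug-naive adenocarcinoma cells in DMEM/10% FBS, incubated 72 h at 37 C with pin-transferred compounds across a concentration series. Viability by CellTiter-Glo luminescence; concentration-response curves fitted after normalization.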
HT1080NT lethal = kills 2HG-producing HT-1080-NT fibrosarcoma cells; HT-1080-NT fibrosarcoma viability, CellTiter-Glo ATP luminescence, 48 h; Potency, µM (series often up to 46.1 µM), for inactives: top-dose activity, negative = less viability, actives largely listed as cytotoxic; 360,000 compounds, 1.6% hits; AID 686970;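 note: NT is the 2HG producing partner of a matched IDH1 knockdown line; 0% = DMSO-treated cells and -100% = media-only wells without cells; nearly all actives have a fitted effect of over 55% in size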
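A 48-hour cytotoxicity screen used HT-1080-NT cells plated 2 hours before compound delivery. ATP-based CellTiter-Glo luminescence measured viability, normalized to DMSO and no-cell controls.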
TGFb inhibitor = TGF-b pathway inhibition. HepG2 CAGA-GFP TGF-b/SMAD3 reporter, GFP fluorescence, 18 h; TGF-beta stimulated, 500 pg/mL final. Potency, µM (titrated, usually from 46.1 µM), without a hit: at the highest dose activity, negative = inhibition, usual class: inhibitors. 410,000 compounds, 1.2% hits; note: % is set by controls: 0 for no effect and ±100 for the full control effect; nearly all actives have a fitted effect of over 65% in size
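Per well, imaged GFP fluorescence of HEPG2 CAGA-GFP cells gives the signal; cells get compound, then TGF-beta (500 pg/mL final), 18 h at 37 degrees C; %Activity versus -TGF-beta and +DMSO controls.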
HT1080 IDH1KD tx = toxicity to HT-1080 IDH1 knockdown cells (counter line); HT-1080 IDH1 knockdown viability, ATP luminescence, 48 h; Potency, µM (titrated, usually from 46.1 µM), for inactives: top-dose activity, negative = toxicity, usual class: cytotoxic; 360,000 compounds, 2% hits; AID 686971;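 note: 0% = DMSO wells and -100% = cell-free medium wells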
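Assay cells: HT-1080 with IDH1 knockdown, 750 per well, RPMI/5% FBS. Exposure: 48 h at 37 °C following 2 h pre-incubation. Read: CellTiter-Glo luminescence; fitted concentration-response, curve class assigned.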
Active calls of the source: *; i = inactive; u = inconclusive; x = not tested or not shown; ! = not confirmed by another sample; [ ] = remark or other dose. Sampled rows, rich in hits. Any-hit rate of the full collection: about 6.6%. Calls come from the whole dose curve; as a rule, active = well fitted curve in the direction sought with a large enough effect; inconclusive = small, poorly fitted or top-dose-only effect, or another doubt; inactive = no such curve, though single readings can be large; an effect the other way counts as inactive or inconclusive. Potency is the fitted concentration of half-maximal effect.

SMILES | KB-V1 MDR tox | HepG2 tox | KB-3-1 cytotox | HT1080NT lethal | TGFb inhibitor | HT1080 IDH1KD tx
COc1cc(-c2cc(=O)c3c(C)cc(O)cc3o2)cc(OC)c1OC | 2.59µM* | 1.1% | u | 12.0% | 18.1% | 13.8%
COc1ccc(NC(=O)C(C)n2c(C)c3cnn(-c4ccccc4)c(=O)c3c2C)cc1Cl (centres undefined) | i | -35.4% | i | x | u | x
O=C(CN1CCCCC1)N/N=C/c1ccc(Cl)cc1Cl | i | -30.3% | i | 3.2% | -5.6% | -12.2%
CCc1ccccc1N(C)C(=O)c1nn(C)c2c1CSc1ccccc1-2 | x | -16.3% | x | x | -6.8% | x
CCOc1ccc(CN(C)CC(=O)Nc2ccc([N+](=O)[O-])cc2Cl)cc1 | 16.4µM* | -11.2% | i | -3.6% | -1.9% | -8.6%
COc1ccc(-c2nc(C)c(CCNS(=O)(=O)c3cc(C)c(C)cc3C)s2)cc1 | 18.4µM* | -25.4% | u | x | 11.2µM* | x
CCCn1c(=O)c(C(=O)NNC(=O)c2ccccc2Cl)c(O)c2ccccc21 | 9.2µM* | -47.3% | u | -8.0% | u | u
COc1ccc(N(Cc2cccs2)C(=O)COc2cccc(C)c2C)cc1 | x | -15.9% | x | x | u | x
Cc1cccc(NC(=O)CN(CC2CCCO2)C(=O)c2oc3ccc(F)cc3c2C)c1C (centres undefined) | 5.17µM* | -4.6% | i | 1.5% | -2.3% | -9.5%
CN(C)CCNC(=O)c1cccc(-c2cnc3c(NC=O)cc(-c4ccc(F)cc4)cn23)c1 | i | 11.2µM* | i | u | u | 23.1µM*
Cc1ccccc1NC(=O)/C=C/c1cccs1 | u | 3.1% | i | -18.5% | -19.6% | -19.9%
Cc1cccc(OCCNC(=O)CCNS(=O)(=O)c2ccc3ccccc3c2)c1 | 18.4µM* | 12.3% | i | 7.3% | -16.9% | 5.1%
Cc1ccc(Nc2nc(N)c([N+](=O)[O-])c(NCc3ccco3)n2)cc1C | 11.6µM* | -69.2% | 23.1µM* | -24.6% | 15.8µM* | u
CC(=O)Nc1ccc(Cl)c(C(N)=O)c1 | i | -6.9% | i | 23.9% | u | -0.8%
Cc1cc(C(=O)N/N=C/c2ccc([N+](=O)[O-])cc2)c2ccccc2n1 | i | 54.0% | 5.8µM* | 18.4µM* | 0.0% | 4.61µM*
Cc1ccc(C(C)C)c(OCC(=O)Nc2cc(-c3nc4ccccc4[nH]3)ccc2C)c1 | x | -48.4% | x | x | x | x
Cc1ccc(CN2C(=O)CC(c3ccc(Cl)cc3)c3c(C)nn(-c4nc(C)cc(C)n4)c32)cc1 (centres undefined) | i | -26.9% | i | x | -9.6% | x
COc1ccccc1N1CCN(C(=O)c2c(-c3ccccc3Cl)noc2C)CC1 | u | -9.8% | 20.6µM* | u | -19.5% | u
O=C(c1ccc2c(c1)N(Cc1ccccc1F)C(=O)c1ccccc1S2(=O)=O)N1CCN(c2ccccn2)CC1 | i | 0.8% | u | x | 0.0% | x
Oc1ccc(C[C@H]2CN([C@@H](Cc3ccccc3)CN3CCCC3CN3C(=S)NC[C@@H]3Cc3ccccc3)C(=S)N2CCc2ccccc2)cc1 (some centres undefined) | u | x | i | -6.9% | x | 6.4%
CCn1c(=O)c(C(=O)NNC(=O)c2ccccc2)c(O)c2ccccc21 | u | 5.2% | i | u | 13.9% | -25.0%
CCOc1ccc(NS(=O)(=O)c2cccc(C(=O)N3CCN(C/C=C/c4ccccc4)CC3)c2)cc1 | 6.51µM* | -32.1% | 18.4µM* | 6.3% | u | 0.3%
Cc1ccc(S(=O)(=O)NCc2cn3c(C)csc3n2)cc1 | i | -3.3% | i | 16.7% | 11.3% | 13.0%
Nc1nc(NCc2ccccc2)nc(NCc2ccccc2)c1[N+](=O)[O-] | 16.4µM* | -4.3% | i | 9.7% | -5.6% | 6.4%
O=C1c2cccnc2C(=O)N1c1nc(-c2ccccc2)cs1 | i | -3.7% | i | x | 1.6% | x
SMILES | KB-V1 MDR tox | HepG2 tox | KB-3-1 cytotox | HT1080NT lethal | TGFb inhibitor | HT1080 IDH1KD tx
c1nc(NCc2ccc3c(c2)OCO3)c2[nH]cnc2n1 | i | -35.7% | i | 3.7% | -15.9% | -9.5%
Cc1ccc(C(=O)OCC(=O)Nc2ccc(C)c(S(=O)(=O)N3CCCCC3)c2)c(O)c1 | i | 1.0% | i | -3.2% | u | -4.0%
COc1cccc(CSc2nc3n(n2)C(c2cccs2)C(C(=O)Nc2ccccc2C)=C(C)N3)c1 (centres undefined) | i | -7.4% | i | x | -15.1% | x
CNc1ccc(/C=C/c2ccccc2)cc1 | i | -32.6% | u | x | -23.9% | x
Cc1c(O)cccc1C(=O)N[C@@H](CSc1ccccc1)[C@H](O)CN1C[C@H]2CCCC[C@H]2C[C@H]1C(=O)NC(C)(C)C | u | 15.8µM*! | u | 13µM* | u | 18.4µM*
CCOc1ccc(NS(=O)(=O)c2ccc3[nH]c4c(c3c2)CCCCC4)cc1 | i | -100.2% | u | x | u | x
COc1cccc(-c2oc3ccc(C)cc3c(=O)c2O)c1 | i | -30.3% | i | x | 8.91µM* | x
O=C(/C=C/c1cn(CC(O)CN2CCCCC2)c2ccccc12)c1ccccc1 (centres undefined) | i | 5.0% | i | u | u | 16.4µM*
Cc1cc(=O)[nH]c2nnc(SCc3ccc(Cl)cc3Cl)n12 | x | -25.4% | x | x | -16.4% | x
Cc1cccc(NC(=O)c2ccc(OCC3CCCO3)cc2)c1C (centres undefined) | 20.6µM* | 0.6% | i | 6.0% | 11.3% | 3.1%
CCC(C(=O)N1CCN(c2ccccc2F)CC1)n1nc(C)c2sc3ccccc3c2c1=O (centres undefined) | i | 11.3% | i | x | -0.5% | x
CN1C2CCC1/C(=C\c1ccccc1F)C(=O)/C2=C/c1ccccc1F | 13µM* | -27.0% | u | u | 0.2% | 11.6µM*
CC1=C(C(=O)Nc2ccccc2)C(c2cccnc2)n2nc(SCc3ccccc3Cl)nc2N1 (centres undefined) | i | -9.4% | i | x | 0.0% | x
COc1ccc(C(=O)N(Cc2ccc(C(C)C)cc2)C2CCS(=O)(=O)C2)cc1 (centres undefined) | i | -3.2% | i | x | 26.9% | x
Cc1cc2c(c(C)c1Br)C(c1ccc3c(c1)OCO3)CC(=O)O2 (centres undefined) | i | -88.9% | i | -0.8% | 20µM* | -3.5%

Compound activity as filed in PubChem.
